# High-throughput results from PubChem.
# HTT cytoprotect = Huntington cell model cytoprotection by ATP luminescence; PC12 HTT-Q103 induced, cytoprotection, ATP luminescence, 40 h; Potency, µM (highest dose often 56.4 µM), most hits filed as activators; AID 1471; 230,000 compounds, 0.14% hits; further: nearly all actives have a fitted effect of over 45% in size
#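 Quantitative HTS on tebufenozide-induced (100 nM) PC12 cells expressing HTTQ103 exon 1–GFP; compounds tested as a concentration series; survival measured via cellular ATP.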
# ALDH1A1 inh = blocks purified human ALDH1A1 activity. P00352. Purified ALDH1A1, NADH fluorescence, propionaldehyde substrate. Potency, µM (highest dose often 75.3 µM), hits mostly inhibitors. 220,000 compounds, 7.3% hits. AID 1030; active means well fitted inhibition curve with a large enough effect, not every such curve was filed as active; inconclusive means small, poorly fitted or top-dose-only effect, or another doubt; inactive means no such curve, though single readings can be large or run the other way
# Target sequence (P00352 whole entry, looked up): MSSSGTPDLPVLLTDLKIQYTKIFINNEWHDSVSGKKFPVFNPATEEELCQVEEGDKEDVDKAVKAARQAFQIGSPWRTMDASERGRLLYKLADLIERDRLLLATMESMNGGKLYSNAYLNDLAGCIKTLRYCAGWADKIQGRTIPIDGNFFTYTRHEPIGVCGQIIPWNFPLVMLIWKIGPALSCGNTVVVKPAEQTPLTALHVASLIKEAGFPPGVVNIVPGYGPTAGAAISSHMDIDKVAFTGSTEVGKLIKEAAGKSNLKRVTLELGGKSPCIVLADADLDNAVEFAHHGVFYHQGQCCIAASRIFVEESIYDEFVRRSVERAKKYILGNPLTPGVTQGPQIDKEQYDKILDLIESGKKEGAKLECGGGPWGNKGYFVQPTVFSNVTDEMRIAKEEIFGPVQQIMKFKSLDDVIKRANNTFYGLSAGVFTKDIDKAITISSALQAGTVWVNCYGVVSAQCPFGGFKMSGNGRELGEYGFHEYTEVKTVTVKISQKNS
# HPGD inh = HPGD (human) dehydrogenase inhibition; Potency, µM, actives largely listed as inhibitors; P15428; 150,000 compounds, 4.3% hits; purified HPGD, NADH fluorescence kinetic, PGE2 substrate; active means well fitted inhibition curve with a large enough effect, not every such curve was filed as active; inconclusive means small, poorly fitted or top-dose-only effect, or another doubt; inactive means no such curve, though single readings can be large or run the other way
#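 NADH formation kinetics: reaction with 30 uM PGE2 and 1 mM NAD+ (final), 20 nM enzyme, Tris-HCl pH 8 with Tween 20, after 15 min compound preincubation at room temperature. Fluorescence change, last versus first of five reads.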
# HTT aggregate = reduces HttQ103-GFP aggregates in PC12 cells. PC12 HttQ103-GFP aggregates, Acumen cytometry, 40 h. Potency, µM (doses to about 46.1 µM), usual class: inhibitors. 220,000 compounds, 1.1% hits; further: nearly all actives have a fitted effect of over 60% in size
#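 Inducible Q103 Huntingtin exon 1–GFP PC12 line, 1500 cells/well in phenol red free DMEM with 5% equine and 5% calf serum. Tebufenozide 100 nM induced expression; compounds titrated; aggregates quantified by cytometry.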
# KinaseGlo FLuc = blocks Kinase-Glo luciferase, a counter-screen artifact; Q27757; Kinase-Glo luciferase, ATP luminescence, 8 min; Potency, µM (highest dose often 38.3 µM), hits mostly inhibitors; 200,000 compounds, 0.28% hits; further: nearly all actives have a fitted effect of over 60% in size
#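 Compound is pinned into ATP-containing buffer (10 uM ATP, imidazole pH 7.2, 7 mM MgCl2). Kinase-Glo luciferase reagent is then added. Light output is recorded following an 8-min room-temperature incubation.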
# LMNA splice mod = changes lamin A minigene splicing in HeLa cells; Potency, µM (titrated, usually from 46.1 µM), hits mostly inhibitors; 200,000 compounds, 0.01% hits; HeLa LMNA splicing GFP/RFP minigene ratio, 48 h; AID 1487; active means well fitted inhibition curve with a large enough effect in the signal ratio, with a control signal flat, not every such curve was filed as active; inconclusive means small, poorly fitted or top-dose-only effect, or effect the other way, or a change in a side signal; the % refers to the signal ratio
#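 Read-out is the ratio of GFP to DsRed2 object intensity, acquired by 488 nm laser-scanning cytometry on HeLa lamin A-EGFP minigene reporter cells. Compound incubation 48 hrs at 37 °C in Opti-MEM with 2% FBS; DMSO 0.5% final.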
# A number is an active result; 0 = inactive; ? = inconclusive; - = not tested or not shown; [ ] = another dose, or the depositor's remark. In the library only some 9% were active in any assay of this set; here they are far more common. Unless noted, the call rests on the fitted dose curve; in most records, active means well fitted curve in the direction sought with a large enough effect; inconclusive means small, poorly fitted or top-dose-only effect, or another doubt; inactive means no such curve, though single readings can be large; an effect the other way counts as inactive or inconclusive.
SMILES,HTT cytoprotect,ALDH1A1 inh,HPGD inh,HTT aggregate,KinaseGlo FLuc,LMNA splice mod
CC(C)Oc1cccc(C(=O)Nc2ccc(N3CCN(S(C)(=O)=O)CC3)cc2)c1,0,0,0,?,0,0
COc1cc(C=O)ccc1OS(=O)(=O)c1ccc(NC(C)=O)cc1,0[0.074 µM],?,0,0,0,0
CC(=O)NC(=S)NNC(=O)COc1ccc([N+](=O)[O-])cc1,0,22µM,-,0,0,-
COc1ccc(CC(=O)N2CC(=O)N(CCc3ccccc3)C(=O)C2)cc1,0,10µM,0,0,0,0
CN1C(=O)C2(Oc3ccccc3C3CC(c4ccccc4)=NN32)c2ccccc21 (configuration not stated),0,25.1µM,0,0,0,?
O=C(COC(=O)CNC(=O)c1ccc(Cl)cc1)Nc1ccc2c(c1)OCCO2,-,?,?,0,0,0
CN(CCOc1ccccc1)CC(=O)Nc1ccc([N+](=O)[O-])cc1Cl,0,0,-,0,0,-
O=C(Oc1c(Cl)cc(Cl)c2cccnc12)c1cccc([N+](=O)[O-])c1,0[10 µM],0,0,2.8µM,0,?
COCCc1nn2c(=O)cc(COC(=O)c3cccs3)nc2s1,-,-,-,-,-,0
CCOC(=O)c1cc(-c2ccccc2)sc1NC(=O)CN1C(=O)NC(CC)(c2ccccc2)C1=O (configuration not stated),0,0,0,0,0,0
COc1ccc(C(=O)N2CC(=O)N(CCc3ccccc3)C(=O)C2)cc1OC,0,0,0,0,0,0
COc1ccc(/C=C/C2=CC(C)(C)NC(=S)N2)cc1OC,0,7.94µM,-,0,0,0[9.22 µM]
N#Cc1c(N)n(-c2ccc(N)cc2)c2nc3ccccc3nc12,0[10 µM],0,-,0[9.22 µM],-,-
COc1ccc(N=C2SC(CC(=O)Nc3ccccc3)C(=O)N2Cc2ccccn2)cc1 (configuration not stated),?,2.2µM,-,0,0,?
O=C(c1cc2nc(C3CC3)cc(C(F)F)n2n1)N1CCOCC1,0[0.074 µM],?,32µM,0,0,0
COc1ccc(S(=O)(=O)N2CCOCC2)cc1NC(=O)CN1CCC(Cc2ccccc2)CC1,0[10 µM],0,0,0,0,?
Nc1nc(Nc2ccc(Cl)cc2)nc2ccccc12,0,?,?,0,14µM,0
CC(=O)C1C(c2ccc(OC(F)F)cc2)NC(=O)NC1(O)C(F)(F)F (configuration not stated),0,0,0,0,0,0
CCOC(=O)CSc1nc2c(sc3ccccc32)c(=O)n1CCCN1CCOCC1,0[10 µM],14.1µM,0,0,0,0
CSc1nnc2c(n1)c(C)nn2-c1cccc(C)c1,0[10 µM],?,0,0,0,?
O=C1CC(=O)N(Cc2ccco2)C(=O)N1,0[10 µM],0,0,0,0,0
Cn1c2c(c(=O)n(C)c1=O)C(C(F)(F)F)(C(F)(F)F)N=C(c1ccc(Cl)cc1)N2,0,0,0,1.26µM,0,?
COc1ccc(NC(=O)Nc2nnc(N3CCC(C)CC3)s2)cc1OC,0,0,0,0,0,0
COc1cc(/C=C(\C#N)c2ccccn2)cc(OC)c1O,0[10 µM],-,-,0[9.22 µM],-,-
CCOC(=O)C1(C)/C(=N/Nc2ccccc2OC)C(=O)C(=O)N1c1ccccc1 (configuration not stated),-,24µM,-,-,0,0
O=C(Nc1cccnc1)/C(N=Nc1ccc(Cl)c(C(F)(F)F)c1)=C(\O)c1ccccc1,0[10 µM],0,0,0,0,0
COc1ccc(CCNc2ncnc3c2oc2ccccc23)cc1OC,0,0,0,2µM,0,0
COc1cccc(-n2nnc3c(=O)n(CC(=O)NCC4CCCO4)cnc32)c1 (configuration not stated),0[10 µM],0,16µM,0,0,0
Cn1c(N)c(C(=O)NCc2ccccc2Cl)sc1=S,0,?,0,0,0,0
C#CCn1c(=NC(=O)c2ccc(S(=O)(=O)N3CCc4ccccc4C3)cc2)sc2cc(S(N)(=O)=O)ccc21,0[10 µM],?,?,10µM,0,?
